{"source": "ChEMBL document CHEMBL1201862", "about": "“PubChem BioAssay data set” (2004)", "note": "Among all 400,000 compounds or so, about 3,700 (0.93%) were called active. Inconclusive results (about 3%) are left out. The calls are words filed in the database; no cut-off is given here. The full list was thinned out, with actives kept by preference."}
{"target": "T1, Vitamin D3 receptor (Homo sapiens) (UniProt P11473)", "T1 sequence (whole entry)": "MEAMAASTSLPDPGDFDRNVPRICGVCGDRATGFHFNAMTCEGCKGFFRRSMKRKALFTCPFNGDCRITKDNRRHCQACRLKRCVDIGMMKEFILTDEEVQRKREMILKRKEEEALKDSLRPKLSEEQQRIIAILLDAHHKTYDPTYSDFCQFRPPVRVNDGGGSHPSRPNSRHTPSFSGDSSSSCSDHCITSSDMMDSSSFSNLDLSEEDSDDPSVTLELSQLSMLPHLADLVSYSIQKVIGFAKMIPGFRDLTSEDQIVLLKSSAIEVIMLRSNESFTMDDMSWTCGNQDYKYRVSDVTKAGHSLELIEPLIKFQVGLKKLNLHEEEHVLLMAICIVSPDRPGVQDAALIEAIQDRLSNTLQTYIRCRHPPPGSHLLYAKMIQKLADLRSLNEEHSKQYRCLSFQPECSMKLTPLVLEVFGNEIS", "test": "Inhibitors of the vitamin D receptor (VDR): qHTS. [Related pubchem assays (depositor defined):AID504855]", "type": "functional"}
{"smiles": "Cl[Te]1(Cl)OCCO1", "Potency": "3.16 µM (active)"}
